Bioassay records as filed in PubChem BioAssay.
TEAD-YAP inh – TEAD-YAP interaction inhibition | HEK-TIYL cells, TEAD-Gal4/YAP UAS-luciferase luminescence | inhibition, % at 9.12 µM | AID 1259422 | actives 1.4% (n = 640,000); in the data active = inhibition above about 32%;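 note: 0% = median of test compound wells and 100% = reference inhibitor wells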
MITF inh – inhibitors of human MITF; O75030; AlphaScreen MITF homodimerization, bead proximity signal; inhibition, % at 2.6 µM; actives 0.91% (n = 650,000); AID 1259374; in the data active = inhibition above about 50%;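 note: 0% = vehicle wells with protein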
FBW7 act – human FBW7 E3 ligase activation, primary screen; AlphaScreen FBW7–phospho-cyclin E peptide binding, activator screen; normalized activity (activation), % at 26.1 µM; actives 0.13% (n = 650,000); in the data active = normalized activity above about 1.9%;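 note: purified mutant Fbw7 with reduced substrate affinity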
GPR151 ag – activators of human GPR151. Q8TDV0. PathHunter beta-arrestin GPR151 cells, luminescence. activation, % at 11.2 µM. actives 1% (n = 650,000). AID 1508602; in the data active = activation above about 4.9%;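 note: 0% = median of compound wells and 100% = cells with positive control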
Target sequence (Q8TDV0 whole entry, looked up): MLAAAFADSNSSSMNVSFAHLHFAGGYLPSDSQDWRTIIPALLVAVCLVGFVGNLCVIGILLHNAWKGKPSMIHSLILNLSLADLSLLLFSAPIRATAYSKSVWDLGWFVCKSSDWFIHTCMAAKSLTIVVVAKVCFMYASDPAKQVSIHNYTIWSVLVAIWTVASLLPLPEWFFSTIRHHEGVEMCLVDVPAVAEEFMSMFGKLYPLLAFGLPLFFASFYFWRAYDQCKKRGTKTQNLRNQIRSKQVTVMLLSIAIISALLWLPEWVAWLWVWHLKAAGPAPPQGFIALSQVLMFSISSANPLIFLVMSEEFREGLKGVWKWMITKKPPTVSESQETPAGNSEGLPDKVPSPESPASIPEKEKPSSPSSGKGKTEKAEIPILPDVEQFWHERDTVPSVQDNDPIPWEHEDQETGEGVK
MITF inh conf – confirmation of human MITF inhibitors | shares compounds with MITF inh | AlphaScreen MITF homodimerization, biotin/His-MITF beads | inhibition, % at 2.6 µM | actives 16% (n = 4,700);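 active = inhibition above a cutoff derived from the DMSO control wells, cut at about 28% in these data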;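 note: 0% = MITF dimer wells with DMSO only; inhibitors lower the bead chemiluminescence by keeping MITF from dimerizing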
AlphaScreen DR – counter-screen: compounds optically interfering with AlphaScreen | shares compounds with MITF inh | AlphaScreen optical interference counterscreen, cell-free | IC50, µM | actives 6% (n = 480) | AID 1259373; call rule not given here
AS interf ctr – counter-screen: compounds optically interfering with AlphaScreen; LysRS AlphaScreen counterscreen, signal interference, triplicate; shares compounds with MITF inh; actives 7.6% (n = 4,700); inhibition, % at 2.6 µM;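 active = inhibition above a cutoff derived from the DMSO control wells, cut at about 30% in these data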
* marks the source's active call; other numbers are inactive results; . = no result given. A selection: hits, their analogues and other compounds. The true share with any hit is near 3.5%.

SMILES	TEAD-YAP inh	MITF inh	FBW7 act	GPR151 ag	MITF inh conf	AS interf ctr	others
COC(=O)CSC1=C(C#N)C(c2ccc(C)s2)CC(=O)N1 (stereo not given)	7.5	9.9	0.1	-1.1	.	.
CCCCNc1nc(-c2cc(OC)ccc2OC)cs1	3.5	59.1*	0.0	-1.0	8.5	10.7
CCCCOC(=O)c1ccc(NC(=O)c2cc(-c3ccc(Br)cc3)nc3ccccc23)cc1	-0.7	56.9*	0.2	0.1	10.2	8.9
O=C(O)c1cc(N/N=C/c2cccnc2)ccc1Cl	-23.0	-7.7	0.2	-4.8	.	.
CC1CCN(C(=O)Nc2ccc(Cl)cc2)CC1	-50.1	18.8	0.5	-0.2	.	.
COC(=O)C1=CN(CC23CC4CC(CC(C4)C2)C3)C=C(C(=O)OC)C1c1ccc(F)cc1	-2.8	65.3*	0.3	0.1	-2.4	-1.8
CCC[C@@H]1NC(=O)[C@H]2CN(Cc3cnn(-c4ccccc4OC)c3)CCN2C1=O	-1.8	51.3*	0.6	1.1	-2.9	-1.8
COc1ccc(OC)c(NC(=O)CN2C(=O)CC(c3ccco3)Sc3ccccc32)c1 (stereo not given)	-1.0	0.3	-0.1	-1.2	.	.
CC(O)CNC(=O)C1CCN(Cc2ccc(OCc3ccccc3)cc2)CC1 (stereo not given)	-13.7	33.6	0.6	0.6	.	.
FC(F)(F)c1ccccc1CN1CCN(Cc2ccccc2C(F)(F)F)CC1	-5.7	70.3*	-0.1	1.0	4.0	7.9
CC(C(=O)Nc1ccccc1-c1ccccc1)N1CCN(C)CC1 (stereo not given)	-5.1	68.1*	-0.1	-0.1	-2.8	-1.0
COc1cc(C(=O)Nc2nn3c(C)nnc3s2)cc(OC)c1OC	-5.2	-6.9	0.0	-0.5	.	.
COc1cc(CN2CCN(C(=O)c3cccc(F)c3)CC2)cc(OC)c1O	-1.4	67.7*	-0.4	0.1	-2.8	5.8
COc1cccc(/C=N\NC(=O)c2n[nH]c3c2CCCC3)c1OC	-21.5	-14.9	0.8	-0.9	.	.
O=C(CN1CCC(Cn2cnc3ccccc32)CC1)N1CCc2ccccc21	35.1*	81.5*	-0.4	0.4	0.5	14.0
Cc1cc(C(=O)O)ccc1-c1ccc(/C=C2/NC(=O)NC2=O)o1	11.9	66.8*	-0.2	1.0	67.6*	20.0	AlphaScreen DR=>6.48
COc1cc(OC)c(OC)cc1CN1CCN(C2CCCCC2)CC1	4.8	67.0*	-0.5	1.1	-2.1	-7.0
Cc1ccc2c(c1)c(=O)c1ccccc1n2CC(=O)Nc1ccc(F)cc1F	-0.5	77.4*	0.1	-0.5	4.1	4.6
CN(CCc1ccccn1)Cc1ccccc1Br	3.1	81.0*	0.0	0.5	0.8	11.5
CCOc1ccccc1OCCN1CCN(c2ccccc2OC)CC1	10.4	89.0*	1.2	-1.5	3.9	25.3
Cc1n[nH]c(=S)n1/N=C/c1ccccc1F	-10.9	70.0*	0.2	2.5	-8.5	-1.6
COc1ccccc1-c1cc(C(F)(F)F)nc(SC2CC(=O)C3OCC2O3)n1 (stereo not given)	-10.4	-10.4	0.0	-1.3	.	.
COc1cc(/C=C\C(=O)Nc2c3c(nn2-c2cccc(C)c2C)CSC3)cc(OC)c1OC	-1.9	6.9	-0.2	-0.6	.	.
CC(C)c1ccc(NC(=O)CNCC(c2ccccc2)N(C)C)cc1 (stereo not given)	2.0	64.9*	-0.2	-0.5	-0.1	-0.5
Cn1c(-c2ccc3c(c2)OCO3)cnc1NCc1cccc(F)c1	-29.6	54.5*	0.1	-0.4	-16.4	-6.3
SMILES	TEAD-YAP inh	MITF inh	FBW7 act	GPR151 ag	MITF inh conf	AS interf ctr	others
Nc1nc(Nc2ccccc2)cc(Nc2ccc(N3CCOCC3)cc2)n1	15.0	5.1	-0.2	-1.7	.	.
FC(F)(F)c1ccc(-c2noc(-c3cc(-c4ccc(Cl)cc4)nc4ccccc34)n2)cc1	-10.1	55.7*	0.6	0.7	-11.4	-11.8
COc1ccc(CN2CCC(N3CC(C)OC(C)C3)CC2)c(OC)c1 (stereo not given)	10.0	94.9*	0.0	-0.3	-16.8	-4.2
NC(=O)c1ccc(CN2CCOCC2)cc1	3.9	18.6	1.2	-2.0	.	.
CC1(C)C2CCC1(C)C(NCC(O)COc1ccc(C#N)cc1)C2 (stereo not given)	4.5	76.8*	-0.2	-0.5	-18.4	-4.4
O=[N+]([O-])c1ccccc1CN1CCN(Cc2ccncc2)CC1	-2.5	65.2*	0.0	0.3	2.9	1.0
CCOC(=O)C1=C(C)N=c2s/c(=C/c3ccc(-c4ccc(C(=O)OCC)cc4)o3)c(=O)n2C1c1ccc(N(C)C)cc1 (stereo not given)	-23.5	3.0	0.2	0.0	.	.
O=C(CNCCCN1CCOCC1)Nc1ccc(N2CCCCC2)cc1	-2.2	49.9	-0.3	1.2	.	.
O=C(c1cc(C2CC2)on1)N1CCN(c2ccccc2O)CC1	4.5	9.5	0.1	-1.0	.	.
COc1cc(NC(=O)c2cccc([N+](=O)[O-])c2C)ccc1NC(=O)c1ccco1	-19.6	7.5	-0.1	0.8	.	.
C/C(=N/Nc1nc2c(c(=O)n(C)c(=O)n2C)n1Cc1ccccc1)c1ccccc1O	7.4	5.8	0.1	1.1	.	.
CC(=O)Nc1ccc(C(=O)NC(CC(=O)O)c2cccc([N+](=O)[O-])c2)cc1 (stereo not given)	7.2	60.3*	0.0	0.8	-1.7	1.4
COc1ccc(CNCCSc2nccn2C)cc1	-6.3	70.3*	-0.1	0.5	12.5	14.6
O=C(NCc1ccc2c(c1)OCO2)C1CCC(CNc2nc(=S)[nH]c3ccccc23)CC1 (stereo not given)	0.1	57.0*	0.3	0.3	-12.9	-5.0
CC(C)(Oc1ccc(Cl)cc1)C(=O)N1CCCC1	2.1	15.5	-0.1	0.8	.	.
Cc1ccccc1CN1CCN(C(=O)c2cccs2)CC1	-28.2	45.4	-0.2	1.1	.	.
Cc1cc(C)c(C)c(S(=O)(=O)N2CCN(CC(O)COCc3ccco3)CC2)c1C (stereo not given)	-2.9	51.4*	-0.1	-0.6	6.7	11.8
OC(COc1ccccc1F)CN1CCN(Cc2ccc(Cl)cc2)CC1 (stereo not given)	0.7	-14.0	-0.1	1.2	.	.
CC(NC(=O)OCc1ccc(F)cc1)(C(F)(F)F)C(F)(F)F	3.4	6.7	0.2	-1.5	.	.
Cc1ccc(S(=O)(=O)N2CCCCC2CCNC(=O)C(=O)NC2CCCC2)cc1 (stereo not given)	3.7	-0.2	-0.1	3.7	.	.
CC(C)[C@H]1NC(=O)[C@H]2CN(C(=O)OCc3ccccc3)CCN2C1=O	-9.6	-3.0	-0.2	-1.8	.	.
CCN(CC)c1ccc(C(=O)O)cc1	-8.2	4.1	0.4	1.3	.	.
O=C(CNC1CCCCC1)Nc1c2c(nc3c1CCC3)CCCC2	3.0	74.3*	-0.2	0.4	-12.3	-2.6
